Records with an inconclusive call do not appear. Active and inactive are the calls of the source. Unless noted, calls come from the whole dose curve; as a rule, active = well fitted curve in the direction sought with a large enough effect in the repeat runs; inconclusive = weak or mixed curves; inactive = no such curve, though single readings can be large; an effect the other way counts as inactive or inconclusive.
Key:
[1] = qHTS assay for small molecule agonists of the p53 signaling pathway (AID 651631; calls by dose curve; note: nearly all actives have a fitted effect of over 15% in size)
In short: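 Fluorescence intensity from cleaved LiveBLAzer B/G substrate (2 h, room temperature) served as the signal. Beforehand, HCT-116 reporter cells bearing p53 response elements were treated 16 h at 37 °C with DMSO-dissolved compounds.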

[2] = qHTS assay for small molecules that induce genotoxicity in human embryonic kidney cells expressing luciferase-tagged ATAD5 (AID 651632); note: nearly all actives have a fitted effect of over 15% in size
In short: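 Cells were seeded at 2,000 per well, dosed with compound, and incubated 16 hr at 37C in 5% CO2. Luciferase activity was then quantified after a 30 min room-temperature incubation with Amplite.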

[3] = qHTS assay for small molecule agonists of the p53 signaling pathway - cell viability (AID 651633; calls by dose curve;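 note: p53RE-bla HCT reporter cells with a stable beta-lactamase p53 reporter; series mostly up to about 83 µM; nearly all actives have a fitted effect of over 30% in size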)
In short: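 p53RE-bla cells were treated with compound for 16 hours at 37 C. Cytotoxicity was then measured as CellTiter-Glo luminescence after 30 min at room temperature.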

[4] = qHTS assay for small molecules that induce genotoxicity in human embryonic kidney cells expressing luciferase-tagged ATAD5 - cell viability (AID 651634; calls by dose curve; note: nearly all actives have a fitted effect of over 25% in size)
In short: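 Cells (HEK293T, luciferase-tagged ATAD5) are seeded at 2,000 per well, dosed with compound or DMSO vehicle, and incubated 15.5 hr at 37C and 5% CO2. CellTiter-Fluor is added for 30 min before fluorescence is measured.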

[5] = qHTS assay for small molecule disruptors of the mitochondrial membrane potential - cell viability (AID 720634; calls by dose curve;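 note: human HepG2 liver cancer cells; series mostly up to about 83 µM; nearly all actives have a fitted effect of over 20% in size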)
In short: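 Cytotoxicity was measured by ATP quantitation in HepG2 wells that had first been treated with compound for 1 hr and stained with m-MPI dye; CellTiter-Glo incubation was 30 min at room temperature.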

[6] = qHTS assay to test for compound auto fluorescence at 590 nm (red) in HepG2 cells (AID 720674)
In short: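 Fluorescence at 590 nm emission following 540 nm excitation was recorded from HepG2 wells one hour after compound transfer, with DMSO-only wells as vehicle and Rose Bengal sodium equivalency as the scale.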

[7] = qHTS assay to test for compound auto fluorescence at 535 nm (green) in HepG2 cells (AID 720675)
[8] = qHTS assay to test for compound auto fluorescence at 590 nm (red) in HEK293 cells (AID 720679)
In short: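 HEK293 cells (2,000/well, medium with 10% dialyzed FBS) attached for 4-5 hr at 37C, received 23 nL compound and were incubated overnight at 37C, 5% CO2. Red fluorescence was then read at 540/590nm Ex/Em, referenced to Rose Bengal sodium.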

[9] = qHTS assay to test for compound auto fluorescence at 535 nm (green) in HEK293 cells (AID 720680)
[10] = qHTS assay to test for compound auto fluorescence at 460 nm (blue) in HEK293 cell free culture (AID 720681)
In short: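 Compounds were added to cell-free DMEM with 10% FBS and fluorescence read directly. The blue channel used 405 nm excitation and 460 nm emission, with triamterene as the reference fluorophore.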

[11] = qHTS assay to test for compound auto fluorescence at 535 nm (green) in HEK293 cell free culture (AID 720682)
In short: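 Intrinsic compound fluorescence is measured in culture medium containing 10% FBS, with excitation at 485 nm and detection at 535 nm, referenced to fluorescein.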

[12] = qHTS assay to test for compound auto fluorescence at 590 nm (red) in HEK293 cell free culture (AID 720683)
In short: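 Cell-free wells of DMEM with 10% FBS received compound, and intrinsic fluorescence was read at excitation/emission 540/590 nm. Values expressed as equivalence to Rose Bengal sodium.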

[13] = qHTS assay to test for compound auto fluorescence at 590 nm (red) in HepG2 cell free culture (AID 720684)
In short: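 Rose Bengal sodium served as the reference for red signal. Test compounds were dispensed into serum-containing MEM (10% FBS) without cells, and plates were read at 540/590 nm.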

[14] = qHTS assay to test for compound auto fluorescence at 460 nm (blue) in HepG2 cell free culture (AID 720685)
In short: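 Cell-free plates of MEM plus 10% FBS received 23 nL compound or DMSO vehicle; blue-channel (405/460 nm) intensity scored against triamterene as reference fluorophore.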

[15] = qHTS assay to test for compound auto fluorescence at 535 nm (green) in HepG2 cell free culture (AID 720686)
[16] = qHTS assay to test for compound auto fluorescence at 460 nm (blue) in HepG2 cells (AID 720687)
In short: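 HepG2 cells in MEM with 10% FBS, attached overnight at 37 C, were exposed to compound or DMSO for 1 hr at 37 C, 5% CO2. Blue fluorescence was read at 405/460 nm, with triamterene as reference fluorophore.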

[17] = biological target: Glucocorticoid receptor (Homo sapiens) (UniProt P04150); test: qHTS assay to identify small molecule agonists of the glucocorticoid receptor (GR) signaling pathway (AID 720691; active = well fitted activation curve with a large enough effect in the signal ratio in the repeat runs, not every such curve was filed as active; the % refers to the signal ratio)
In short: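 Steps: seed GR-bla HeLa cells, incubate 4 h at 37 C/5% CO2; pin-transfer DMSO-dissolved compounds; incubate 18 h at 37 C; add LiveBLAzer B/G FRET substrate; after 2 h at room temperature, measure fluorescence.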

[18] = biological target: Glucocorticoid receptor (Homo sapiens) (UniProt P04150); test: qHTS assay to identify small molecule antagonists of the glucocorticoid receptor (GR) signaling pathway (AID 720692; active = well fitted inhibition curve with a large enough effect in the signal ratio in the repeat runs, not every such curve was filed as active; the % refers to the signal ratio)
In short: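 Antagonism was scored as loss of dexamethasone-driven (5 nM final) reporter signal in HeLa cells bearing a glucocorticoid response element–beta-lactamase construct, after 18 h compound exposure at 37 C and 2 h FRET substrate loading.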

[19] = qHTS assay for small molecule disruptors of the mitochondrial membrane potential (AID 720635)
In short: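 HepG2 cells exposed to compound 1 hr at 37C, then Mito-MPS dye 30 min. Ratio read of aggregate (540/590 nm) versus monomer (490/535 nm) fluorescence.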

[20] = qHTS assay to test for compound auto fluorescence at 460 nm (blue) in HEK293 cells (AID 720678)
In short: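 HEK293 cells (2,000 per well, medium with 10% dialyzed FBS) attached for 4-5 hr at 37C, then received compound and stood overnight at 37C, 5% CO2. Blue fluorescence was read at Ex/Em 405/460 nm and expressed relative to triamterene.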

Measured: Potency

Chain of Glucocorticoid receptor (Homo sapiens) (P04150 whole entry, looked up): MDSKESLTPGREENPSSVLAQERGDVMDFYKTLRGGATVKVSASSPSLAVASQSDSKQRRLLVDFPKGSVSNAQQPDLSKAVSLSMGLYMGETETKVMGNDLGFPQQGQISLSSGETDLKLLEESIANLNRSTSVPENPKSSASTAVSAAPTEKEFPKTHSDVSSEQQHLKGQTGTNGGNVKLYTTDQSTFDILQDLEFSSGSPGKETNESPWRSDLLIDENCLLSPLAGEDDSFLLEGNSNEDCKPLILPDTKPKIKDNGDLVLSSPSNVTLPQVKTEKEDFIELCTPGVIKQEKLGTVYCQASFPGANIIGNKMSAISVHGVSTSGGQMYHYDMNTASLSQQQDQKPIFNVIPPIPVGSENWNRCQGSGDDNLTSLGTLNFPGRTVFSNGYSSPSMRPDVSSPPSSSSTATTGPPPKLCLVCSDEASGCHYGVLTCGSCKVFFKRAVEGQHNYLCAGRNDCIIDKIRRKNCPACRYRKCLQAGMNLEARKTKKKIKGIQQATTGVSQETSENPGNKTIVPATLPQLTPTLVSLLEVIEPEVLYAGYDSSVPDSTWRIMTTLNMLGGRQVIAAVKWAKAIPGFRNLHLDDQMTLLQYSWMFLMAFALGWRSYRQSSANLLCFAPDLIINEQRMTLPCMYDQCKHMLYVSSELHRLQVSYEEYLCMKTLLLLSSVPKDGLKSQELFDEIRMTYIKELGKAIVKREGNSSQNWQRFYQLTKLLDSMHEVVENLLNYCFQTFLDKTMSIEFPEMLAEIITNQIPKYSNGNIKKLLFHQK

CCN(CC)CCOC(=O)C(c1ccccc1)c1ccccc1
not listed: [19] | [20]
inactive: all other assays above

O=C(O)CN1C(=O)c2cccc3cccc(c23)C1=O
not listed: [17] | [18] | [19] | [20]
inactive: all other assays above

COC(OC)OC
not listed: [6] | [8] | [9] | [18] | [20]
inactive: all other assays above

CC(C)COC(=O)COc1cc(Cl)c(Cl)cc1Cl
not listed: [18] | [19]
inactive: all other assays above

CC(C)(O)CCc1ccccc1
not listed: [6] | [10] | [18]
inactive: all other assays above

[Cl][Nd]([Cl])[Cl]
not listed: [9] | [14] | [15] | [18] | [19]
inactive: all other assays above

COc1cc(NS(=O)(=O)c2ccc(N)cc2)nc(C)n1
not listed: [6]
inactive: all other assays above

COc1ccc(C(=O)NCc2ccc(OCCN(C)C)cc2)cc1OC
not listed: [6] | [8] | [14]
inactive: all other assays above

CC(C)C(O)C(C)(C)CO (configuration not stated)
not listed: [6] | [9] | [18]
inactive: all other assays above

CCCCCCC(O)CCOC(C)=O (configuration not stated)
not listed: [17] | [18] | [19]
inactive: all other assays above

Cc1cccc(C)c1NC(=O)c1cc(S(N)(=O)=O)c(Cl)cc1O
not listed: [6] | [9] | [10]
inactive: all other assays above

CSSc1ccoc1C
not listed: [8] | [9] | [10] | [14] | [18] | [19] | [20]
inactive: all other assays above

CCC(C)(C)C(=O)O
not listed: [8] | [18] | [19]
inactive: all other assays above

Cc1cccc2sc(N)nc12
not listed: [19] | [20]
inactive: all other assays above

O=CNNC=O
not listed: [8] | [19]
inactive: all other assays above

Source: PubChem BioAssay (Tox21)
